Bioassay records from PubChem BioAssay.
Only some compounds are listed: those with a hit (about 15% of all), similar ones and a draw of the others.
HCMV antiviral: human cytomegalovirus inhibition; activity change, negative = inhibition, % at 57.5 µM; HFF cells, HCMV-luciferase reporter, 72 h; active compounds read low; actives 4.5% (n = 410,000); in the data active means activity change below about -60%; inconclusive means no clear call, values can overlap the other calls; inactive means above about -39%; further: on the % scale 0 is the no-effect control and ±100 the full control effect
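Luciferase read-out from HCMV-luciferase-infected HFFs (MOI 1 PFU/cell) 72 h post infection at 37C; compounds added after 16 h cell attachment; activity normalized between buffer-only basal and Salinomycin (10uM) inhibitor controls.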
HCV inhibitor: blocks hepatitis C virus; Huh7.5.1 HCVcc-Cre infection, luciferase reporter, 44 h; Potency, µM (titrated, usually from 41.8 µM), inactives show at the highest dose activity change, negative = inhibition, hits mostly inhibitors; actives 3.4% (n = 340,000); AID 651820; further: potency means the concentration at half of the fitted maximal effect; on the % scale 0 is the no-effect control and ±100 the full control effect
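Cells seeded at 1,000/well and cultured 4 h, then compounds added followed by HCVcc-Cre virus (~0.5 moi). After 44 h further culture, luciferase substrate was added, plates held 15 min at room temperature, and luminescence read for 15 sec.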
Pf growth 48h: P. falciparum growth inhibition at 48 hours (one generation); P. falciparum luciferase growth in erythrocytes, 48 h; Potency, µM (highest dose often 28.7 µM), inactives show top-dose activity change, negative = inhibition, usual class: inhibitors; actives 5.9% (n = 310,000); AID 504832; further: potency means the concentration at half of the fitted maximal effect; on the % scale 0 is the no-effect control and ±100 the full control effect
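Read-out is firefly luciferase luminescence from an integrated reporter in P. falciparum, so falling signal marks reduced parasite growth. Infected erythrocytes were at 2% hematocrit and 0.1% parasitemia (final) in Albumax-supplemented RPMI 1640.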
Pf growth 96h: inhibits malaria parasite growth, 96 h; P. falciparum luciferase reporter growth, 96 h; Potency, µM (doses to about 28.7 µM), for the others: at the top dose activity change, negative = inhibition, actives largely listed as inhibitors; actives 6.9% (n = 320,000); AID 504834; further: potency means the concentration at half of the fitted maximal effect; on the % scale 0 is the no-effect control and ±100 the full control effect
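P. falciparum expressing integrated firefly luciferase, in erythrocytes at 2% hematocrit, 0.05% parasitemia, incubated with compounds 96 h at 37 C, 5% CO2. Growth inhibition read as loss of luminescence; two-generation exposure targets delayed-death apicoplast inhibitors.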
SARS PLP yeast: SARS-CoV PLP inhibition in yeast. actives 0.19% (n = 330,000). Potency, µM (titrated, usually from 32.9 µM), for inactives: at the highest dose activity, positive = growth rescue, most hits filed as activators. S. cerevisiae expressing SARS-CoV PLpro, growth rescue; calls by dose curve; further: potency means the concentration at half of the fitted maximal effect; 0% is about no effect; nearly all actives have a fitted effect of over 55% in size
Sm TGR block: blocks Schistosoma mansoni thioredoxin glutathione reductase; actives 3% (n = 360,000); AID 485364; Q962Y6; Potency, µM (titrated, usually from 114 µM), for the others: top-dose activity change, negative = inhibition, most hits filed as inhibitors; purified TGR, DTNB reduction, TNB absorbance 405 nm; further: potency means the concentration at half of the fitted maximal effect; on the % scale 0 is the no-effect control and ±100 the full control effect; nearly all actives have a fitted effect of over 60% in size
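Kinetic colorimetric format: TGR-catalysed, NADPH-driven DTNB reduction monitored via TNB absorbance. Enzyme dispensed at 20 nM; compound exposure 15 min at room temperature before reaction start.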
* = called active by the depositor; ! = not confirmed by another sample; [ ] = dose if it differs, or a comment. Unless noted, the call rests on the fitted dose curve; in most records, active means well fitted curve in the direction sought with a large enough effect; inconclusive means small, poorly fitted or top-dose-only effect, or another doubt; inactive means no such curve, though single readings can be large; an effect the other way counts as inactive or inconclusive.

What do the screens show for `CC1=CC(C)(C)NC(=S)N1c1ccc(N(C)C)cc1`?
HCMV antiviral: inconclusive; HCV inhibitor: 4%

How did N#Cc1nc(-c2ccco2)oc1N1CCc2ccccc2C1 do in these assays?
HCMV antiviral: -7; HCV inhibitor: inconclusive; Pf growth 48h: -2%; Pf growth 96h: 35%; SARS PLP yeast: -7%; Sm TGR block: 50µM*

What do the screens show for `CN(C)c1ccc(CNc2nc(-c3ccco3)nn2S(C)(=O)=O)cc1`?
HCMV antiviral: 111; Sm TGR block: -5%

How did Cc1cccc(OCc2ccc(-c3nc(C#N)c(NCCN(C)C)o3)o2)c1 do in these assays?
HCMV antiviral: 38; Sm TGR block: -3%

Results for CCC(C)Sc1cc(-c2nc3cc(C)ccn3c2NC2CCCCC2)ccc1OC (stereo unspecified) ?
HCMV antiviral: -84*!; HCV inhibitor: inconclusive; SARS PLP yeast: 1%

How did COc1ccc(NS(=O)(=O)c2cc([N+](=O)[O-])ccc2N/N=C/c2c(C)[nH]c3ccccc23)cc1 do in these assays?
HCMV antiviral: 33; HCV inhibitor: 11µM*

How did Cc1nn(CC(=O)NCCc2ccc(Cl)cc2Cl)c(C)c1[N+](=O)[O-] do in these assays?
HCMV antiviral: inconclusive; HCV inhibitor: inconclusive; Pf growth 48h: 12µM*; Pf growth 96h: inconclusive; SARS PLP yeast: 15%; Sm TGR block: 0%

What do the screens show for `Cc1c(Cl)cccc1NC(=O)c1ccccc1-c1ccccc1C(=O)O`?
HCMV antiviral: -1; HCV inhibitor: 13%; Pf growth 48h: 2%; Pf growth 96h: 2%; SARS PLP yeast: -12%; Sm TGR block: -5%

Results for Cc1ccccc1NC(=O)Cn1nc(-c2ccc(F)cc2)c2cnc3ccccc3c21 ?
HCMV antiviral: 24; Sm TGR block: -1%

Results for O=C(Nc1nccs1)c1ccc(COc2ccc(F)cc2)o1 ?
HCMV antiviral: 38; HCV inhibitor: inconclusive; Pf growth 48h: 55%; Pf growth 96h: -9%; SARS PLP yeast: -2%; Sm TGR block: -6%

How did CC(=O)NC(CCS(C)(=O)=O)C(=O)Nc1ccc(F)cc1Cl (stereo unspecified) do in these assays?
HCMV antiviral: -6; HCV inhibitor: 23%; Pf growth 48h: inconclusive; Pf growth 96h: 0%; SARS PLP yeast: -2%; Sm TGR block: 13%

Results for Oc1ccc(N=Nc2n[nH]c(-c3ccc(Cl)cc3)n2)cc1 ?
HCMV antiviral: -95*; HCV inhibitor: -13%; Pf growth 48h: 11%; Pf growth 96h: inconclusive; SARS PLP yeast: -16%; Sm TGR block: 9%

What do the screens show for `CCCCC(=O)NC(=S)Nc1cccc(C(=O)O)c1`?
HCMV antiviral: -20; HCV inhibitor: 2%; Pf growth 48h: 34%; Pf growth 96h: inconclusive; SARS PLP yeast: -1%; Sm TGR block: 0%

Results for COC(=O)C1=C(c2cccc(C#N)c2)C[C@@H]2CC[C@H]1N2C(=O)NCCOc1ccccc1 ?
HCMV antiviral: -40; HCV inhibitor: -2%; Pf growth 48h: inconclusive; Pf growth 96h: -1%; SARS PLP yeast: 0%; Sm TGR block: -6%

How did CN1CCN(c2ccc([N+](=O)[O-])c(-n3nc(-c4ccccc4)c4ccccc4c3=O)c2)CC1 do in these assays?
HCMV antiviral: -2; HCV inhibitor: 4.5µM*; Pf growth 48h: inconclusive; Pf growth 96h: 8.3µM*; SARS PLP yeast: 2%; Sm TGR block: -2%

Results for O=C(NCc1ccc2c(c1)OCO2)c1ccc(COc2cc(Cl)ccc2Cl)o1 ?
HCMV antiviral: -9; HCV inhibitor: inconclusive; Pf growth 96h: 6.6µM*; SARS PLP yeast: -10%; Sm TGR block: -33%

How did Cc1cc(C)nc(-n2nc(C)c3c2N(Cc2ccccc2C)C(=O)CC3c2ccc(Cl)cc2)n1 (stereo unspecified) do in these assays?
HCMV antiviral: -10; Sm TGR block: 3%

What do the screens show for `CCN(CC(=O)Nc1ccc(NC(C)=O)cc1)C(=O)CSCC(=O)Nc1ccc(C)cc1`?
HCMV antiviral: 11; HCV inhibitor: 8%; Pf growth 48h: -4%; Pf growth 96h: 8%; SARS PLP yeast: 0%; Sm TGR block: -2%

What do the screens show for `C=C1CC[C@@H]2[C@](C)(CO)[C@H](O)CC[C@@]2(C)[C@@H]1/C=C/C1=CCOC1=O`?
HCMV antiviral: inconclusive; HCV inhibitor: inconclusive; Pf growth 48h: 6%; Pf growth 96h: 1%; SARS PLP yeast: -1%; Sm TGR block: 40µM*

How did COc1ccccc1CCNC(=O)CSc1ccc(-c2ccco2)nn1 do in these assays?
HCMV antiviral: 21; HCV inhibitor: -13%; Pf growth 48h: inconclusive; Pf growth 96h: inconclusive; SARS PLP yeast: 1%; Sm TGR block: 3.5µM*

How did Cc1cccc(C)c1NC(=O)Cn1nnc(C(=O)Nc2c(C)cccc2C)c1N do in these assays?
HCMV antiviral: 3; Sm TGR block: 0%

Results for COc1ccc(CC(=O)Nc2cccc(-c3cn4ccccc4n3)c2)cc1 ?
HCMV antiviral: 17; HCV inhibitor: inconclusive; Pf growth 48h: 39%; Pf growth 96h: 45%; SARS PLP yeast: -36%; Sm TGR block: -11%

Results for O=C(COc1cc2oc(=O)c3c(c2cc1Cl)CCC3)NCC(O)c1ccccc1 (stereo unspecified) ?
HCMV antiviral: 0; HCV inhibitor: inconclusive; Pf growth 48h: 0%; Pf growth 96h: 13µM*; SARS PLP yeast: 2%; Sm TGR block: 1%

Results for O=c1[nH][nH]c(=O)c2cc([N+](=O)[O-])ccc12 ?
HCMV antiviral: 4; HCV inhibitor: inconclusive; Pf growth 48h: 19%; Pf growth 96h: 32%; SARS PLP yeast: -13%; Sm TGR block: 5%

Results for CCc1cccc2sc(N3CCN(C(=O)C4CC4)CC3)nc12 ?
HCMV antiviral: -25; Sm TGR block: -3%

What do the screens show for `Fc1ccc(Cn2ccc(-c3cnc(-c4ccccc4)s3)n2)cc1`?
HCMV antiviral: inconclusive; HCV inhibitor: 10µM*; Pf growth 96h: 15%; SARS PLP yeast: 3%; Sm TGR block: 3%

How did Cc1cccc(C)c1OCc1cc(C(=O)N2CCN(C3CCCC3)CC2)no1 do in these assays?
HCMV antiviral: -8; Pf growth 48h: 20%; Pf growth 96h: 8%; SARS PLP yeast: -1%; Sm TGR block: inconclusive
